Measurements reported in the supplement of paper PMC13380429.

What follows are compounds tested on Vero E6 infected with SARS-CoV-2 (assay: morphology score (similarity to uninfected cells); higher = more like uninfected cells). Details: 24 h.
`CC(C)c1cc(-c2n[nH]c(=O)n2-c2ccc3c(ccn3C)c2)c(O)cc1O` [ganetespib] (0.833333 µM) showed a morphology score of 0.0711.
For `COc1ccc(Cc2nccc3cc(OC)c(OC)cc23)cc1OC` [papaverine] (10 µM), the morphology score was 0.169.
`NCCc1c[nH]c2ccc(C(N)=O)cc12` [5-carboxamidotryptamine] (10 µM) showed a morphology score of 0.0259.
Compound `CC(C)N(CCNC(=O)CN1CCCC1=O)C(C)C` [pramiracetam] (10 µM) has a morphology score of -0.0542.
Compound `CNC(=O)c1cc2c(cn1)[nH]c1ccccc12` (10 µM) has a morphology score of 0.241.
Work on `CC(C)[C@H](N)C(=O)OCC(CO)OCn1cnc2c(=O)nc(N)[nH]c21` (mixture of isomers) [valganciclovir] (10 µM) yielded a morphology score of 0.118.
With `c1ccc2c(c1)CCC[C@H]2Nc1nc2ccccc2[nH]1` (10 µM) the morphology score was 0.268.
`C/C(=C\c1csc(C)n1)[C@@H]1C[C@@H]2O[C@]2(C)CCC[C@H](C)[C@H](O)[C@@H](C)C(=O)C(C)(C)[C@@H](O)CC(=O)O1` [epothilone-B] (0.833333 µM) showed a morphology score of 0.00236.
With `Cn1c(COP(=O)(NCCBr)NCCBr)cnc1[N+](=O)[O-]` (10 µM) the morphology score was 0.0413.
For `CCCC(=O)C1CCN(c2ncnc3c2CN(C(=O)c2ccc(-c4ccccc4)cc2)CC3)CC1` (10 µM), the morphology score was 0.0512.
In the case of `Cc1ccc(S(=O)(=O)c2ccc([N+](=O)[O-])o2)cc1` (0.833333 µM), the morphology score is reported as 0.215.
`Cc1onc(-c2ccccc2Cl)c1C(=O)N[C@@H]1C(=O)N2[C@@H]1SC(C)(C)[C@@H]2C(=O)O` [cloxacillin] (10 µM) was tested, and the morphology score was 0.00481.
For `CC(=O)c1c(C)c2cnc(Nc3ccc(N4CCNCC4)cn3)nc2n(C2CCCC2)c1=O` [palbociclib] (10 µM), the morphology score was 0.0925.
Work on `CCC1(C2=NCCN2)Cc2ccccc2O1` (stereo unspecified) [efaroxan] (10 µM) yielded a morphology score of 0.165.
Compound `Cc1nnc(C(C)C)n1C1C[C@H]2CC[C@@H](C1)N2CC[C@H](NC(=O)C1CCC(F)(F)CC1)c1ccccc1` (stereo in doubt) [maraviroc] (10 µM) has a morphology score of 0.145.
For `Cc1cnc(Nc2ccc(OCCN3CCCC3)cc2)nc1Nc1cccc(S(=O)(=O)NC(C)(C)C)c1` [fedratinib] (0.833333 µM), the morphology score was -0.054.
`CC[C@@H]1/C=C(\C)C[C@H](C)C[C@H](OC)[C@H]2O[C@@](O)(C(=O)C(=O)N3CCCC[C@H]3C(=O)O[C@H](/C(C)=C/[C@@H]3CC[C@@H](O)[C@H](OC)C3)[C@H](C)[C@@H](O)CC1=O)[C@H](C)C[C@@H]2OC` [ascomycin] (10 µM) gave a morphology score of 0.0662.
`O=C(Nc1cccnc1)N1CCC(Cc2cccc(Oc3ccc(C(F)(F)F)cn3)c2)CC1` (0.833333 µM) was tested, and the morphology score was 0.191.
`CN1Cc2c(N)cccc2C(c2ccccc2)C1` (stereo unspecified) [nomifensine] (10 µM) was tested, and the morphology score was -0.106.
Compound `c1cc2c(cc1C1CCCCC1)c1c3n2CCNC3CCC1` (stereo unspecified) [tetrindole] (0.833333 µM) has a morphology score of -6.12e-06.
In the case of `Clc1ccc(-c2nc3sccn3c2/C=N/OCc2ccc(Cl)c(Cl)c2)cc1` (10 µM), the morphology score is reported as 0.00562.
`COc1ccc([C@]2(C#N)CC[C@@H](C(=O)O)CC2)cc1OC1CCCC1` [cilomilast] (10 µM) was tested, and the morphology score was 0.246.
With `Nc1ncnc2c1ncn2[C@H]1CC[C@@H](CO)O1` [dideoxyadenosine] (10 µM) the morphology score was 0.103.
With `CC(=O)CC(=O)O` [lithium-acetoacetate] (10 µM) the morphology score was 0.0997.
For `CCOc1nc2cccc(C(=O)OCc3oc(=O)oc3C)c2n1Cc1ccc(-c2ccccc2-c2noc(=O)[nH]2)cc1` [azilsartan-medoxomil] (10 µM), the morphology score was -0.168.
`C/C(=N\Nc1nnc2c(n1)[nH]c1c(C)cccc12)c1ccccn1` (10 µM) gave a morphology score of 0.01.
`NC(=O)CC[C@H](N)C(=O)O` [L-glutamine] (10 µM) showed a morphology score of 0.278.
In the case of `Cc1ccc(C(=O)Nc2ccc(S(=O)(=O)O)c3cc(S(=O)(=O)O)cc(S(=O)(=O)O)c23)cc1NC(=O)c1cccc(NC(=O)Nc2cccc(C(=O)Nc3cc(C(=O)Nc4ccc(S(=O)(=O)O)c5cc(S(=O)(=O)O)cc(S(=O)(=O)O)c45)ccc3C)c2)c1` [suramin] (10 µM), the morphology score is reported as 0.13.
For `NCCCCN` [putrescine] (10 µM), the morphology score was 0.0364.
For `N[C@@H](CSCCCO)C(=O)O` [fudosteine] (10 µM), the morphology score was 0.0399.
With `COc1ccc(CCN(C)CCCC(C#N)(c2cc(OC)c(OC)c(OC)c2)C(C)C)cc1OC` (stereo unspecified) [gallopamil] (10 µM) the morphology score was 0.176.
